Experimental data from ChEMBL document CHEMBL4513148, “CO-ADD screening of Stellenbosch University (South Africa) compounds”.
Results with a measured potency or affinity are listed apart.

System: Klebsiella pneumoniae
Details: Concentration 32 ug.mL-1; ASSAY_TEST Inhibition of Bacterial Growth; detection method Absorption (OD600); MEDIA CAMHB; plate type 384well; NBS; CORNING #3640; time 18 hr

Row | Compound | Inhibition [%]
1 | CC(C)(C)C(O)C(=O)NCCC(=O)NCCc1ccccc1 (centres undefined) | 24.7
2 | CC(C)(CO)[C@H](O)C(=O)NCCC(=O)OCc1cn(C[C@H]2O[C@@H](n3ccc(N)nc3=O)[C@H](O)[C@@H]2O)nn1 | 19.86
3 | C#CCNC(=O)[C@H](O)C(C)(C)CO | 17.37
4 | CC(C)(CO)[C@@H](O)C(=O)N/C=C/C(=O)NCCc1ccccc1 | 27.58
5 | CCCCCCCNC(=S)CCNC(=O)[C@H](O)C(C)(C)CO | 15.93
6 | CC(CC(=O)NCCc1ccccc1)NC(=O)[C@H](O)C(C)(C)CO (some centres undefined) | 21.7
7 | CC(C)(CN)C(O)C(=O)NCCC(=O)NCCc1ccccc1 (centres undefined) | 28.43
8 | CCCCCCCNC(=O)CCNC(=O)C(O)C(C)(C)C (centres undefined) | 17.81
9 | CC(C)(CO)C(O)C(=O)NCCCOP(=O)(O)OCC1OC(n2ccc(N)nc2=O)C(O)C1O (centres undefined) | 14.41
10 | CC(C)(CO)[C@@H](O)C(=O)NCCC(=S)NCCc1ccccc1 | 23.06
11 | CC(C)(CO)[C@@H](O)C(=O)NCCC(=O)NNCc1ccccc1 | 28.52
12 | CCCCCCCNS(=O)(=O)CCNC(=O)[C@H](O)C(C)(C)CO | 15.06
13 | CC(C)(CO)[C@H](O)C(=O)NCCc1cn(C[C@H]2O[C@@H](n3ccc(N)nc3=O)[C@H](O)[C@@H]2O)nn1 | 11.31
14 | CC(C)(CO)[C@H](O)C(=O)NCc1cn(C[C@H]2O[C@@H](n3ccc(N)nc3=O)[C@H](O)[C@@H]2O)nn1 | 7.03
15 | CCCCCCNNC(=O)CCNC(=O)[C@H](O)C(C)(C)CO | 13.13
16 | CC(C)(CO)[C@H](O)C(=O)NCCC(=O)NCc1cn(C[C@H]2O[C@@H](n3ccc(N)nc3=O)[C@H](O)[C@@H]2O)nn1 | 19
17 | CC(C)(CO)[C@H](O)C(=O)NCCCc1cn(C[C@H]2O[C@@H](n3ccc(N)nc3=O)[C@H](O)[C@@H]2O)nn1 | 15.48
18 | CC(C)(COP(=O)(O)O)[C@@H](O)C(=O)NCCC(=O)NCCc1ccccc1 | 20.53

System: Candida albicans
Details: 32 ug/mL

Row | Compound | Inhibition [%]
19 | CC(C)(C)C(O)C(=O)NCCC(=O)NCCc1ccccc1 (centres undefined) | 0.67
20 | CC(C)(CO)[C@H](O)C(=O)NCCC(=O)OCc1cn(C[C@H]2O[C@@H](n3ccc(N)nc3=O)[C@H](O)[C@@H]2O)nn1 | 3.13
21 | C#CCNC(=O)[C@H](O)C(C)(C)CO | -0.84
22 | CC(C)(CO)[C@@H](O)C(=O)N/C=C/C(=O)NCCc1ccccc1 | 6.96
23 | CCCCCCCNC(=S)CCNC(=O)[C@H](O)C(C)(C)CO | 2.87
24 | CC(CC(=O)NCCc1ccccc1)NC(=O)[C@H](O)C(C)(C)CO (some centres undefined) | 3.05
25 | CC(C)(CN)C(O)C(=O)NCCC(=O)NCCc1ccccc1 (centres undefined) | 3.05
26 | CCCCCCCNC(=O)CCNC(=O)C(O)C(C)(C)C (centres undefined) | 1
27 | CC(C)(CO)C(O)C(=O)NCCCOP(=O)(O)OCC1OC(n2ccc(N)nc2=O)C(O)C1O (centres undefined) | 3.26
28 | CC(C)(CO)[C@@H](O)C(=O)NCCC(=S)NCCc1ccccc1 | -0.77
29 | CC(C)(CO)[C@@H](O)C(=O)NCCC(=O)NNCc1ccccc1 | 4.15
30 | CCCCCCCNS(=O)(=O)CCNC(=O)[C@H](O)C(C)(C)CO | -2.91
31 | CC(C)(CO)[C@H](O)C(=O)NCCc1cn(C[C@H]2O[C@@H](n3ccc(N)nc3=O)[C@H](O)[C@@H]2O)nn1 | 0.57
32 | CC(C)(CO)[C@H](O)C(=O)NCc1cn(C[C@H]2O[C@@H](n3ccc(N)nc3=O)[C@H](O)[C@@H]2O)nn1 | -0.48
33 | CCCCCCNNC(=O)CCNC(=O)[C@H](O)C(C)(C)CO | -0.25
34 | CC(C)(CO)[C@H](O)C(=O)NCCC(=O)NCc1cn(C[C@H]2O[C@@H](n3ccc(N)nc3=O)[C@H](O)[C@@H]2O)nn1 | 2.72
35 | CC(C)(CO)[C@H](O)C(=O)NCCCc1cn(C[C@H]2O[C@@H](n3ccc(N)nc3=O)[C@H](O)[C@@H]2O)nn1 | 1.6
36 | CC(C)(COP(=O)(O)O)[C@@H](O)C(=O)NCCC(=O)NCCc1ccccc1 | 1.57

System: Cryptococcus neoformans
Details: Concentration 32 ug.mL-1; ASSAY_TEST Inhibition of Fungal Growth; detection method Resazurin; Absorption (OD600-OD570); plate type 384well; NBS; CORNING #3640

Row | Compound | Inhibition [%]
37 | CC(C)(C)C(O)C(=O)NCCC(=O)NCCc1ccccc1 (centres undefined) | -0.45
38 | CC(C)(CO)[C@H](O)C(=O)NCCC(=O)OCc1cn(C[C@H]2O[C@@H](n3ccc(N)nc3=O)[C@H](O)[C@@H]2O)nn1 | -1.73
39 | C#CCNC(=O)[C@H](O)C(C)(C)CO | -0.61
40 | CC(C)(CO)[C@@H](O)C(=O)N/C=C/C(=O)NCCc1ccccc1 | -6.96
41 | CCCCCCCNC(=S)CCNC(=O)[C@H](O)C(C)(C)CO | -3.35
42 | CC(CC(=O)NCCc1ccccc1)NC(=O)[C@H](O)C(C)(C)CO (some centres undefined) | 2.32
43 | CC(C)(CN)C(O)C(=O)NCCC(=O)NCCc1ccccc1 (centres undefined) | 42.65
44 | CCCCCCCNC(=O)CCNC(=O)C(O)C(C)(C)C (centres undefined) | 0.36
45 | CC(C)(CO)C(O)C(=O)NCCCOP(=O)(O)OCC1OC(n2ccc(N)nc2=O)C(O)C1O (centres undefined) | -6.1
46 | CC(C)(CO)[C@@H](O)C(=O)NCCC(=S)NCCc1ccccc1 | 0.82
47 | CC(C)(CO)[C@@H](O)C(=O)NCCC(=O)NNCc1ccccc1 | -4.98
48 | CCCCCCCNS(=O)(=O)CCNC(=O)[C@H](O)C(C)(C)CO | 2.56
49 | CC(C)(CO)[C@H](O)C(=O)NCCc1cn(C[C@H]2O[C@@H](n3ccc(N)nc3=O)[C@H](O)[C@@H]2O)nn1 | -3.52
50 | CC(C)(CO)[C@H](O)C(=O)NCc1cn(C[C@H]2O[C@@H](n3ccc(N)nc3=O)[C@H](O)[C@@H]2O)nn1 | 6.11
51 | CCCCCCNNC(=O)CCNC(=O)[C@H](O)C(C)(C)CO | 3.11
52 | CC(C)(CO)[C@H](O)C(=O)NCCC(=O)NCc1cn(C[C@H]2O[C@@H](n3ccc(N)nc3=O)[C@H](O)[C@@H]2O)nn1 | -1.6
53 | CC(C)(CO)[C@H](O)C(=O)NCCCc1cn(C[C@H]2O[C@@H](n3ccc(N)nc3=O)[C@H](O)[C@@H]2O)nn1 | -4.03
54 | CC(C)(COP(=O)(O)O)[C@@H](O)C(=O)NCCC(=O)NCCc1ccccc1 | 21.44
